A3A deaminase: APOBEC3A ssDNA deaminase inhibitors, primary screen, selectivity assay for APOBEC3G inhibitor project, biochemical, FAM/TAMRA oligo cleavage fluorescence. 330,000 compounds, 0.41% hits. inhibition, % at 20 µM. DNA dC->dU-editing enzyme APOBEC-3A (Homo sapiens), P31941. AID 493011, 2011. recombinant A3A, FAM/TAMRA ssDNA deamination fluorescence;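 active means at least 40% inhibition at 20 µM here, with at most 30% in a related deaminase screen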;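 further: plate controls were A3A with DMSO for no effect and wells lacking A3A enzyme for full effect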
Target sequence (P31941 whole entry, looked up): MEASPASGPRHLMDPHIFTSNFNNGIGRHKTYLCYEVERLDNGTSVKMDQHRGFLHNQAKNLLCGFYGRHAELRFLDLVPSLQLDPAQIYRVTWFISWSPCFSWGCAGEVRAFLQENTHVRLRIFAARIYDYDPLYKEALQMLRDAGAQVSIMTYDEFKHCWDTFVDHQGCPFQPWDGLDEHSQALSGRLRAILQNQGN
CendR NRP1 mod: modulators of CendR peptide binding to NRP-1, primary screen, biochemical, fluorescence polarization, uHTS | AID 602438, 2012 | 360,000 compounds, 0.85% hits | FAM-RPARPAR peptide binding to NRP-1 | inhibition, % at 25 µM | Neuropilin-1 (Homo sapiens), O14786;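 active means inhibition or corrected inhibition above about 18%, plus a signal ratio from 0.5 to 1.5, limit read from the data, passing the limit was not always enough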
A3G deaminase: APOBEC3G DNA deaminase inhibitors, primary screen, biochemical, fluorescence, single-stranded DNA substrate, uHTS | 330,000 compounds, 0.28% hits | recombinant A3G, ssDNA deamination FAM/TAMRA fluorescence | DNA dC->dU-editing enzyme APOBEC-3G (Homo sapiens), Q9HC16 | inhibition, % at 20 µM;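 active means inhibition of at least 40% at 20 µM, with no more than 30% in the related APOBEC3A deaminase screen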;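 further: plate controls were DMSO wells with A3G for no effect and wells lacking A3G enzyme for full effect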
VLA-4 inh: inhibition in human VLA-4 binding assay, primary screen, VLA-4 allosteric modulator project, MLPCN library, flow cytometry, VLA-4 expressing cells; ligand binding flow cytometry; 330,000 compounds, 0.2% hits; inhibition, % (about 7 µM as worked out from the volumes in the protocol); Integrin alpha-4 (Homo sapiens), P13612; AID 2557, 2010; in the data active means inhibition above about 50%
beta cell repl: inducers of MIN6 beta-cell proliferation, primary screen, ATP luminescence, uHTS; AID 2380, 2010; MIN6 cells proliferation, ATPlite luminescence, 48 h; cells starved in 0.2% serum; 100% = growth in 10% serum; 330,000 compounds, 0.29% hits; proliferation, % at 10 µM;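 active means compounds whose signal lies at least 3.5 SD above the mean of all wells on their plate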;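 further: 0% = DMSO-treated cells in low-serum medium and 100% = 10% serum control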
* = called active by the depositor; nt = no result given; ! = repeats disagree. This is a sample that favours compounds with a hit; in the whole collection about 1.8% have one here.

SMILES | A3A deaminase | CendR NRP1 mod | A3G deaminase | VLA-4 inh | beta cell repl
CCC(C)n1c(=S)[nH]c2ccccc2c1=O (centres undefined) | -3 | 28* | 5 | 12 | -1
O=C1c2cccc3cccc(c23)C(=O)C1(O)O | 0 | 54* | 8 | -5 | -1
O=C(O)c1cn(Cc2ccccc2)c2ccc(Cl)cc2c1=O | -2 | 23* | -2 | 20 | -2
COc1ccc(N(CC(=O)NC2CCS(=O)(=O)C2)S(=O)(=O)c2ccc(Cl)c(Cl)c2)cc1 (centres undefined) | 4 | 10 | -11 | nt | -4
CCNc1nc(Oc2ccc(=O)n(C)n2)nc(N2CCOCC2)n1 | -7 | 5 | -3 | -18 | 0
COc1cc(NC(=O)C/C(C)=N/NC(=O)c2ccccn2)c(OC)cc1Cl | -4 | 23* | 2 | -4 | -2
COc1ccc(NS(=O)(=O)c2ccc(C(=O)N(C)Cc3ccc(C)o3)cc2)cc1 | -5 | 10 | -7 | -12 | 1
N#Cc1cccc(NC(=O)Cn2cnc(S(=O)(=O)N3CCOCC3)c2)c1 | -1 | 11 | 16 | 3 | 0
CC(=O)c1ccc(S(=O)(=O)NCCC(=O)NC(C)c2ccncc2)cc1 (centres undefined) | -1 | -6 | -5 | -1 | 3
CCOC(=O)C1=C(C)NC2=C(C(=O)CCC2)C1c1cccnc1 (centres undefined) | 1 | 4 | -6 | 3 | 0
CCOc1ccc(N(CC(=O)Nc2ccc(C)cc2)S(=O)(=O)c2c(C)[nH]c(=O)[nH]c2=O)cc1 | -4 | -20 | -5 | 12 | -1
CCOc1ccc(N2CC(C(=O)NCc3ccco3)CC2=O)cc1 (centres undefined) | 0 | 2 | -4 | -4 | 0
CCCCn1c(N)c(N(CC(C)C)C(=O)C2CCN(S(=O)(=O)c3ccc(Cl)cc3)CC2)c(=O)[nH]c1=O | 2 | 8 | -2 | 12 | 2
COc1ccc(-c2cn3nc(SCC(=O)NCC4CCCO4)ccc3n2)cc1 (centres undefined) | 1 | 4 | 2 | 7 | -3
COc1cccc(CNc2nc3cc(-c4cscc4C)sc3c(=O)n2C)c1 | nt | 0 | nt | nt | nt
O=S1(=O)NC(C2CC2c2ccccc2)CCO1 (centres undefined) | -1 | 23* | -5 | -2 | 4
CCOc1ccccc1NC(=O)c1cccc(S(=O)(=O)N(Cc2ccccc2)c2ccccc2OC)c1 | -1 | 30* | -2 | -1 | 0
C=C1CCN([C@H](C(=O)O)C(C)C)S(=O)(=O)c2ccccc21 | -1 | 36* | -4 | 28 | -4
O=C(C(=O)c1ccc(O)cc1)c1ccccc1 | 0 | 0 | -6 | 58* | 3
O=C(NCc1cccs1)c1cc(-c2ccccc2)nn1CC1CC(c2cccc([N+](=O)[O-])c2)=NO1 (centres undefined) | 0 | 30* | -3 | nt | 0
O=C(c1ccc(O)cc1)c1ccc(C(=O)c2ccc(O)cc2)cc1 | 0 | -56 | -5 | 0 | -3
COc1ccc2cc(C3=CC(=O)CCC3)ccc2c1 | nt | 28* | nt | nt | nt
Cc1ccccc1C(=O)Oc1cc(N)n(S(C)(=O)=O)n1 | -1 | 18* | -3 | 3 | 2
COC(=O)c1cccc2c1-c1ccccc1/C2=N/O | -3 | -5 | -6 | -4 | 5.5*
CC(NC(=O)c1ccc(NC(=O)CC2SC(N3CCCC3)=NC2=O)cc1)c1ccc(S(N)(=O)=O)cc1 (centres undefined) | 1 | -6 | -7 | 2 | 4
Cc1ccc(C(=O)Nn2cnnc2)cc1[N+](=O)[O-] | -2 | 26* | -3 | 15 | 0
COc1cc(Cl)c(C)cc1NC(=O)CN1C(=O)C2CCCCC2C1=O (centres undefined) | 3 | -7 | -9 | -15 | -5
O=C(NCC1CC1)c1onc(CSc2nc3ccccc3[nH]2)c1C(=O)NCC1CC1 | -1 | 26* | -9 | 12 | -2
O=[N+]([O-])c1cnccc1Nc1ccccc1 | -5 | 1 | -6 | -5 | 1
N/C(=N\OC(=O)c1ccc(Cl)cc1)c1ccccn1 | 3 | 20* | 2 | 7 | -5
